FBPA Giardia inh – blocks Giardia fructose-bisphosphate aldolase activity. A8B2U2. purified Giardia FBPA. Potency, µM (series often up to 59.6 µM), without a hit: at the highest dose activity, negative = inhibition, actives largely listed as inhibitors. 0.71% of 290,000 active. AID 2451; note: potency is the fitted concentration of half-maximal effect; nearly all actives have a fitted effect of over 55% in size
Target sequence (A8B2U2 whole entry, looked up): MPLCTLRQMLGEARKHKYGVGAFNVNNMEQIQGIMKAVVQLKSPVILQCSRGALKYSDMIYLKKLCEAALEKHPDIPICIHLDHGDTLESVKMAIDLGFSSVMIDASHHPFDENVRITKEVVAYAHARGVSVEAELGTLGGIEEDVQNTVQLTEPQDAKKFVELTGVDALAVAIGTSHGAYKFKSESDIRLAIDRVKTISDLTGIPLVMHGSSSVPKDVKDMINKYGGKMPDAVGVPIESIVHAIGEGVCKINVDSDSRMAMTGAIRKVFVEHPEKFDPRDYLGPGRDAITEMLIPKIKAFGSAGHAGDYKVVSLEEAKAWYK
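40 nM FBPA preincubated 10 min at RT with compound (up to 57.5 uM final), then substrate plus GAPDH/TPI/NAD/arsenate coupling and diaphorase/resazurin added. Fluorescence read after 20 min at RT, 525/598 nm.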
Sm TGR block – S. mansoni TGR enzyme inhibition; Q962Y6; purified TGR, DTNB reduction, TNB absorbance 405 nm; Potency, µM (highest dose often 114 µM), inactives show at the top dose activity change, negative = inhibition, hits mostly inhibitors; 3% of 360,000 active; AID 485364; note: potency is the fitted concentration of half-maximal effect; nearly all actives have a fitted effect of over 60% in size
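TGR 20 nM + NADPH 100 uM (dispensed conc.), cpd preinc 15 min RT; start with NADPH (500 uM addition) then DTNB (15 mM addition). Kinetic TNB absorbance, 405 nm filter. Four-parameter Hill fit across titration.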
HCMV inh – human cytomegalovirus inhibition. HFF cells, HCMV-luciferase reporter, 72 h; hits give low values. activity change, negative = inhibition, % at 57.5 µM. 4.5% of 410,000 active. AID 1259415; in the data active = activity change below about -60%; inconclusive = no clear call, values can overlap the other calls; inactive = above about -39%
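HFF cells seeded 16 h at 37C, treated with compounds, infected with luciferase-reporter HCMV at MOI 1 PFU/cell; luciferase read at 72 h post infection, normalized to buffer-only and Salinomycin controls.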
Pf growth 48h – inhibits P. falciparum growth in the first generation, 48 h; P. falciparum luciferase growth in erythrocytes, 48 h; Potency, µM (titrated, usually from 28.7 µM), for inactives: top-dose activity change, negative = inhibition, most hits filed as inhibitors; 5.9% of 310,000 active; AID 504832; note: potency is the fitted concentration of half-maximal effect
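Read-out is firefly luciferase luminescence from an integrated reporter in P. falciparum, so falling signal marks reduced parasite growth. Infected erythrocytes were at 2% hematocrit and 0.1% parasitemia (final) in Albumax-supplemented RPMI 1640.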
Pf growth 96h – P. falciparum growth inhibition at 96 hour, primary screen for plastid delayed-death inhibitors. P. falciparum luciferase reporter growth, 96 h. Potency, µM (doses to about 28.7 µM), without a hit: at the top dose activity change, negative = inhibition, most hits filed as inhibitors. 6.9% of 320,000 active. AID 504834; note: potency is the fitted concentration of half-maximal effect
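P. falciparum expressing integrated firefly luciferase, in erythrocytes at 2% hematocrit, 0.05% parasitemia, incubated with compounds 96 h at 37 C, 5% CO2. Growth inhibition read as loss of luminescence; two-generation exposure targets delayed-death apicoplast inhibitors.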
The depositor's hits bear a star; ? = inconclusive; · = no result given; [ ] = remark or other dose. Only some compounds are listed: those with a hit (about 14% of all), similar ones and a draw of the others. Unless noted, calls come from the whole dose curve; as a rule, active = well fitted curve in the direction sought with a large enough effect; inconclusive = small, poorly fitted or top-dose-only effect, or another doubt; inactive = no such curve, though single readings can be large; an effect the other way counts as inactive or inconclusive. % is set by controls: 0 for no effect and ±100 for the full control effect.

SMILES | FBPA Giardia inh | Sm TGR block | HCMV inh | Pf growth 48h | Pf growth 96h
CC1SC(=S)N(c2ccc(N(C)C)cc2)C1=O (stereo not drawn) | -5% | -23% | -71* | ? | ?
Cn1c(SCC(=O)Nc2nccs2)nnc1-c1ccncc1 | 1% | -3% | -10 | 15% | 15%
CC(Sc1nc2ccccc2c(=O)n1C)C(=O)N(C)C1CCCCC1 (stereo not drawn) | · | 3% | -79* | 1.9µM* | ?
O=C(O)CCC(=O)N1CCC(n2nnc3cc(C(F)(F)F)ccc32)CC1 | 1% | 0% | 0 | 2.1µM* | 0%
CC(=O)OC[C@@H]1CN(Cc2ccccc2)C[C@H](n2cnc3c(N4CCN(c5ccccc5)CC4)ncnc32)O1 | · | · | -10 | · | ·
O=C(NNS(=O)(=O)c1ccccc1)C(O)(c1ccccc1)c1ccccc1 | -1% | 9% | -27 | 9% | -2%
C/C=C/C=C\C(=O)Nc1cccc(C2=NOC3(C2)C[C@@H](C(N)=O)N(C(=O)c2cc([N+](=O)[O-])cc([N+](=O)[O-])c2)C3)c1 (stereo partly drawn) | -25% | 3.5µM* | ? | ? | -92%
CCn1nc(C)c(CNC(=O)CCc2nnc(-c3ccc(C(C)=O)s3)o2)c1C | 3% | · | -23 | -24% | -8%
O=C(CN1C(=O)C(c2ccc(F)cc2)=NC12CCCCCC2)Nc1ccccc1Cl | · | 6% | -14 | · | ·
COc1cccc(-c2nc(NC3CCCC3)c3ccccc3n2)c1O | -1% | 0% | · | · | 9.3µM*
COCCNC(=O)C(c1ccc(C)cc1)N(C(=O)CCC(=O)Nc1ccccn1)c1ccc(C)cc1 (stereo not drawn) | 5% | 2% | ? | -13% | 41%
COc1ccc(C(=O)Nc2cc(C)nn2-c2ccc(C)cc2)cc1 | 1% | 0% | -29 | -8% | -2%
CCOc1ccc(OCCSc2ccc(S(=O)(=O)N3CCN(C)CC3)cn2)cc1 | · | -1% | 0 | ? | 15µM*
c1ccc(-c2cc(-c3nnc4n3N=C(c3ccc5ccccc5c3)CS4)[nH]n2)cc1 | 16% | -10% | -96* | 12µM* | ?
CCOC(=O)c1cc(C(=O)NNC(=O)c2cccc([N+](=O)[O-])c2)c(C)nc1C | · | -1% | 4 | -29% | 19%
COc1ccc(-c2ccc3c(n2)CCCN3S(=O)(=O)c2ccc(C#N)cc2)cc1 | · | · | -29 | · | ·
CCc1ccc(N=C2NC(=O)/C(=C/c3cc(OC)c(O)c(OC)c3)S2)cc1 | -11% | 3% | ? | ? | -30%
CC(=O)Nc1ccc2nc(SCCOc3ccccc3Cl)sc2c1 | · | -2% | -80* | · | ·
COc1cccc(NC(=O)NC2CCCc3ccccc32)c1 (stereo not drawn) | -6% | 9% | -67* | 0% | ?
CC1CCN(C(=O)CSc2nnc(-c3cc4ccccc4cc3O)n2Cc2ccco2)CC1 | -9% | ? | 1 | 12µM* | 3%[5.75 µM]
Cc1ccc(NC(=O)C(c2ccc(Cl)cc2Cl)N2CCCC2)cc1 (stereo not drawn) | 2% | -12% | -65* | ? | 27%
COc1ccc(Br)cc1C(C[N+](=O)[O-])c1c(N)n(C)c(=O)n(C)c1=O (stereo not drawn) | -3% | -20% | -100* | 3.7µM* | ?
COc1ccc(NC(=O)CSc2nc3c(c(=O)n2-c2ccccc2)SCC3)c(OC)c1 | -8% | 25µM* | -15 | -3% | -2%
CC1(C)CC(=O)c2c(oc3cc4c(cc23)OCO4)C1 | 7% | · | · | · | ·
COCCN(C(=O)COC(=O)CCCOc1ccccc1)c1c(N)n(Cc2ccccc2)c(=O)[nH]c1=O | · | -5% | -1 | 7% | 3%
SMILES | FBPA Giardia inh | Sm TGR block | HCMV inh | Pf growth 48h | Pf growth 96h
C[C@@H]1CN([C@H](C)CO)C(=O)c2c(c3ccccc3n2C)-c2ccccc2CO[C@@H]1CN(C)S(=O)(=O)c1cccs1 | · | · | -81* | · | ·
CCOC(=O)c1sc(NC(=O)c2cc(-c3ccccc3)nc3ccccc23)c(C#N)c1C | -9% | -14% | -95* | 31% | 8%
S=C(NCc1ccco1)Nc1ccc(Cl)cn1 | 0% | 3.2µM* | -5 | 29% | 46%
N#CC(c1ccccc1)C1CCN(Cc2ccccc2)CC1 (stereo not drawn) | -18% | 89µM* | -9 | 20% | 22%
Cn1c(CO)cnc1S(=O)(=O)Cc1ccc([N+](=O)[O-])cc1 | -2% | 28µM* | 17 | -5% | ?
CCc1ccc(-c2csc(-c3cc4cc(Br)ccc4oc3=O)n2)cc1 | · | -5% | 24 | · | ·
COc1cc(OC)cc(-c2noc([C@H]3C[C@H](O)[C@@H](CO)O3)n2)c1 | · | · | 48 | · | ·
COc1ccc2c(c1)CCCC21NC(=O)N(CC(=O)c2cc(F)ccc2F)C1=O (stereo not drawn) | · | 0% | -21 | ? | ?
CCC(=O)c1c[nH]c(C(=O)NCCCN2CCOCC2)c1 | -8% | -16% | -9 | 1% | 16%
Cc1cccc(N2C(=O)CC(Cn3nc(C)cc3C)C2=O)c1 (stereo not drawn) | 1% | 2% | 37 | 9% | 42%
COc1ccc(CNC(=O)C2CC(c3ccc(OC)cc3)=NO2)cc1 (stereo not drawn) | 2% | -24% | -21 | -11% | ·
CC(C)(C)c1ccc(C(=O)Nn2c(CCC(=O)O)ccc2-c2cccs2)cc1 | 13% | 50µM* | 23 | 15% | ·
S=C(NC1CC1)NC1CCCc2ccccc21 (stereo not drawn) | -4% | 6% | -62* | -19% | ?
COc1ccc(NC(=O)C(=O)NCC(c2ccc3c(c2)OCO3)N2CCN(C)CC2)cc1 (stereo not drawn) | · | 11% | 0 | · | ·
COc1ccccc1CNC(=O)c1ccccc1C(=O)NC(CC(C)C)C(=O)NCc1ccccc1OC (stereo not drawn) | 9% | 0% | ? | 1% | ?
COc1ccc(-c2coc3cc(OC(C)=O)c(OC)cc3c2=O)cc1 | · | · | 79 | · | ·
CCOC(=O)[C@H]1[C@H]2COc3ccc(Br)cc3[C@H]2N2C(=O)CN(Cc3ccc(Cl)cc3)C(=O)[C@@]12C | · | · | 6 | · | ·
Nc1ccn([C@@H]2O[C@H](CO)[C@@H](O)C2O)c(=O)n1 (stereo partly drawn) | 0% | 6% | -97* | 5% | 3%
NC(=O)CSc1n[nH]c(=O)n1CCc1ccccc1 | 11% | 7% | · | -24% | -6%
COc1ccc(C(c2c(O)nc(SC)n(C)c2=O)c2c(O)nc(SC)n(C)c2=O)cc1O | -11% | 13µM* | -32 | -14% | 23%

Assay outcomes (PubChem BioAssay)
